{"source": "PubChem BioAssay (Tox21)", "note": "Activity calls are given as the source filed them. Calls come from the whole dose curve.", "data": [{"test": "qHTS assay to identify small molecule agonists of the sonic hedgehog signaling (Shh) pathway (AID 1259368);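 note: NIH/3T3-derived 3T3Gli1-Luc cells carrying a stable Gli1-driven firefly luciferase reporter; % is set by controls: 0 for no effect and ±100 for the full control effect; nearly all actives have a fitted effect of over 15% in size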", "settings": "NIH/3T3 Gli1-Luc reporter, luciferase, 24 h; series mostly up to 92.4 µM; activity change: at the top concentration", "from_the_text": "National Center for Advancing Translational Sciences [NCATS]\nNIH Chemical Genomics Center [NCGC]\nU.S. Environmental Protection Agency [EPA]\nNational Institutes of Environmental Health Sciences [NIEHS]\nNational Toxicology Program [NTP]\nThe sonic hedgehog (Shh) pathway is essential for normal embryonic development. Dysregulation of the Shh pathway can cause severe developmental defects in organs. Therefore chemicals that interfere with the pathway are potential developmental toxicants. A cell line designated 3T3Gli1-Luc (DMB/OARSA/CFSAN/FDA, Laurel, MD), a NIH/3T3 derived clone containing stably integrated Gli1-Luc reporter is used to detect chemical interference of the Shh pathway, by changes in the expression of the firefly Luc gene under the control of the Gli1 transcriptional response element. This cell line was used to screen Tox21 libraries for identifying and prioritizing the potential developmental toxicants that interfere Shh pathway.\n3T3 Gli1-Luc cells were dispensed at 2,000 per well in 5uL of culture medium into white solid bottom 1536-well plates (Greiner Bio-One, Monroe, NC) using a Multidrop Combi (Thermo Scientific, Waltham, MA) dispenser. The assay plates were incubated at 37 C and 5% CO2 for 4hr, and then 23nL of compounds dissolved in DMSO and positive control were transferred using a Pintool station (Wako, San Diego, CA). The assay plates were incubated at 37C and 5% CO2 for 24hr. For luciferase read, 4uL of Amplite Luciferase reporter gene assay reagent (AAT Bioquest, Inc. Sunnyvale, CA) was added to each well of the assay plates using Flying Reagent Dispenser (FRD, Aurora Discovery, San Diego, CA) and incubated at room temperature for 30min. The luminescence signal was measured using a ViewLux plate reader (Perkin Elmer, Shelton, CT).", "values": [{"molecule": "CCCSP(=S)(OCC)Oc1ccc(SC)cc1", "note": "(stereo not given)", "activity change": "-0.801% (inactive)"}, {"molecule": "CCCCCCCCCCCCCCCl", "activity change": "10.6% (inactive)"}, {"molecule": "CCOP(=S)(S)OCC", "activity change": "-0.22% (inactive)"}, {"molecule": "c1ccc2c(c1)sc1ccccc12", "Potency": "inactive"}, {"molecule": "Nc1cc(Cl)cc(C(=O)O)c1Cl", "Potency": "inactive"}, {"molecule": "C=C(Cl)Cl", "activity change": "-1.07% (inactive)"}, {"molecule": "CCSCc1ccccc1OC(=O)NC", "activity change": "0.806% (inactive)"}, {"molecule": "FC(F)OC(F)(F)C(F)Cl", "note": "(stereo not given)", "activity change": "-0.149% (inactive)"}, {"molecule": "CCOP(=S)(OCC)SCSc1cc(Cl)ccc1Cl", "activity change": "0.49% (inactive)"}, {"molecule": "CC(=O)NNc1ccccc1", "activity change": "-2.57% (inactive)"}, {"molecule": "OCCCl", "activity change": "-0.551% (inactive)"}, {"molecule": "Cc1cccc(C)c1NC1=NCCCS1", "activity change": "-0.521% [at 42.5 µM, hits give high values] (inactive)"}, {"molecule": "CCC1(CCC(C)C)C(=O)NC(=O)NC1=O", "activity change": "0.0446% (inactive)"}, {"molecule": "CN1C[C@H](C(=O)N[C@]2(C)O[C@@]3(O)[C@@H]4CCCN4C(=O)[C@H](Cc4ccccc4)N3C2=O)C=C2c3cccc4[nH]cc(c34)C[C@H]21", "Potency": "inactive"}, {"molecule": "C1CS1", "activity change": "-0.996% (inactive)"}, {"molecule": "C[C@H]1[C@@H]2Cc3ccc(O)cc3[C@@]1(C)CCN2C", "activity change": "-0.162% [at 240 µM, hits give high values] (inactive)"}, {"molecule": "N#CC1(N=NC2(C#N)CCCCC2)CCCCC1", "activity change": "1.7% (inactive)"}, {"molecule": "C=C(C)C(=O)OCCCCOC(=O)C(=C)C", "activity change": "0.783% (inactive)"}, {"molecule": "CCCCCCCCP(=O)(O)O", "activity change": "-0.722% (inactive)"}, {"molecule": "Cc1ccc2c(C)cccc2c1", "activity change": "-0.639% (inactive)"}, {"molecule": "CC(C)(c1ccccc1)c1cc(-n2nc3ccccc3n2)c(O)c(C(C)(C)c2ccccc2)c1", "activity change": "-0.299% [at 42.5 µM, hits give high values] (inactive)"}, {"molecule": "SCc1ccccc1", "activity change": "1.99% (inactive)"}, {"molecule": "CCCCC(CC)COC(=O)c1c(Br)c(Br)c(Br)c(Br)c1C(=O)OCC(CC)CCCC", "note": "(stereo not given)", "activity change": "-3.15% [at 42.5 µM, hits give high values] (inactive)"}, {"molecule": "COc1ccc2c(c1OC)C(=O)O[C@H]2[C@@H]1c2cc3c(cc2CCN1C)OCO3", "activity change": "-1.42% [at 42.5 µM, hits give high values] (inactive)"}, {"molecule": "CCCN(CCOc1c(Cl)cc(Cl)cc1Cl)C(=O)n1ccnc1", "Potency": "inactive"}, {"molecule": "CCCCC1C(=O)NC(=O)N(C2CCCCC2)C1=O", "note": "(stereo not given)", "activity change": "0.376% [at 42.5 µM, hits give high values] (inactive)"}, {"molecule": "O=S(=O)(Cl)Cl", "activity change": "1.23% (inactive)"}, {"molecule": "Clc1ccccc1", "activity change": "-18.9% (inactive)"}, {"molecule": "Cc1ccccc1", "activity change": "0.75% (inactive)"}, {"molecule": "CCCCCl", "activity change": "1.2% (inactive)"}, {"molecule": "CC(C)(C)OOC(C)(C)CCC(C)(C)OOC(C)(C)C", "activity change": "-1.16% (inactive)"}, {"molecule": "CC(Cc1ccccc1)NCc1ccccc1Cl", "note": "(stereo not given)", "activity change": "0.287% [at 42.5 µM, hits give high values] (inactive)"}, {"molecule": "CCCCC#N", "activity change": "0.107% (inactive)"}, {"molecule": "CC(C)(C)c1ccc(CCOc2ncnc3ccccc23)cc1", "activity change": "-0.232% (inactive)"}, {"molecule": "Cc1nc2ccccc2c(=O)n1-c1ccccc1Cl", "activity change": "-0.685% (inactive)"}, {"molecule": "CN1CC[C@]23c4c5ccc(O)c4O[C@H]2[C@@H](O)CC[C@H]3[C@H]1C5", "activity change": "-0.374% (inactive)"}, {"molecule": "[Cl-].[Cl-].[Hg+2]", "Potency": "inactive"}, {"molecule": "O=C(O)c1ccc(=O)[nH]c1", "activity change": "-0.562% [at 42.5 µM, hits give high values] (inactive)"}, {"molecule": "CN1C(=O)CN=C(c2ccccc2)c2cc([N+](=O)[O-])ccc21", "activity change": "-0.69% [at 42.5 µM, hits give high values] (inactive)"}, {"molecule": "C=CCc1ccc(OC(=O)Cc2ccccc2)c(OC)c1", "activity change": "1.29% (inactive)"}]}]}
